# Measured values from PubChem BioAssay AID2284375 (EPA ToxCast).
# Records with an inconclusive call do not appear. The source made the active and inactive calls. The calls were made as follows: active = hit-call score of the fitted dose curve at least 0.9, where 1 is the maximum; inconclusive = response in the unintended direction; inactive = score below 0.9.
# Target: Estrogen receptor (Homo sapiens) (UniProt P03372)
# Experiment: ERF_US_NR_hESR1: Eurofins (ERF) Nuclear Receptor (NR) Cell Based Protein-Protein Interaction LeadHunter Assay for human Estrogen Receptor alpha (ERa) Agonism
# Protocol: ERF_US_NR_hESR1 is a cell-based, single-readout assay that uses extracted gene-proteins in a cell-line assay. Measurements were taken 5 hours after chemical dosing in a 384-well plate. See ERalpha Human Estrogen NHR Cell Based Agonist Protein-Protein Interaction Assay, DiscoverX.ERF_US_NR_hESR1 is an assay component calculated from the ERF_US_NR_hESR1 assay. It is designed to […].Data from the assay component ERF_US_NR_hESR1 was analyzed at the assay endpoint, ERF_US_NR_hESR1, in the positive analysis fitting direction relative to DMSO as the negative control and baseline of activity. Using a type of binding reporter, gain-of-signal activity can be used to understand changes in binding as they relate to gene ESR1. To generalize the intended target to other relatable targets, this assay endpoint is annotated to the nuclear receptor intended target family, where the subfamily is steroid.
# Cells were seeded in a total volume of 20 uL into white walled, 384-well microplates and incubated at 37C overnight prior to testing. Briefly, intermediate dilution of sample stocks was performed to generate 5X sample in assay buffer. 5 uL of 5X sample was added to cells and incubated at37C for 300 minutes. Final assay vehicle concentration was 1%. The results are expressed as a percent efficacy of the control ligand.
# Sequence of Estrogen receptor (Homo sapiens) (P03372 whole entry, looked up): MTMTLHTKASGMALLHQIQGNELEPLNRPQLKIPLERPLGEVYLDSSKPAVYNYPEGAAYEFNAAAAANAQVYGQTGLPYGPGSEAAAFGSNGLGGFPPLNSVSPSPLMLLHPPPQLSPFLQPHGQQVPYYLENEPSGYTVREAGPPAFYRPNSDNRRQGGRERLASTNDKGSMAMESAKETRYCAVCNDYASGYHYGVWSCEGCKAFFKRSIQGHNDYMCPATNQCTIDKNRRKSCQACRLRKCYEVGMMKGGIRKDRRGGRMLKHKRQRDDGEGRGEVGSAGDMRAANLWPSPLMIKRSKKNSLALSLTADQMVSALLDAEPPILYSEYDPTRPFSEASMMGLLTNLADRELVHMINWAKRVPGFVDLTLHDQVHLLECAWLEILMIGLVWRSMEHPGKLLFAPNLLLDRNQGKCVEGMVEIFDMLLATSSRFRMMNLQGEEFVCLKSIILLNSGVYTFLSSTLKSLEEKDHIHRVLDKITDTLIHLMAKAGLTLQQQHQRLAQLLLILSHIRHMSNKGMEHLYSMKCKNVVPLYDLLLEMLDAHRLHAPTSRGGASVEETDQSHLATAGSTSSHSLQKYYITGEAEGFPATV
SMILES,AC50,outcome
OCC(F)(F)OC(F)(F)C(F)(F)OC(F)(F)C(F)(F)OC(F)(F)F,19.5 µM (active),–
NS(=O)(=O)C(F)(F)C(F)(F)C(F)(F)C(F)(F)C(F)(F)C(F)(F)C(F)(F)C(F)(F)F,–,inactive
OCC(F)(F)OC(F)(F)C(F)(F)OC(F)(F)C(F)(F)OC(F)(F)CO,–,inactive
